Bioassay records deposited in PubChem BioAssay by National Center for Advancing Translational Sciences (NCATS).
LmPK inh: inhibitors of Leishmania mexicana pyruvate kinase; Potency, µM (doses to about 57.5 µM), usual class: inhibitors; 290,000 compounds, 0.37% hits; purified LmPK, Kinase-Glo ATP luminescence, 1 h
Target sequence (Q27686 whole entry, looked up): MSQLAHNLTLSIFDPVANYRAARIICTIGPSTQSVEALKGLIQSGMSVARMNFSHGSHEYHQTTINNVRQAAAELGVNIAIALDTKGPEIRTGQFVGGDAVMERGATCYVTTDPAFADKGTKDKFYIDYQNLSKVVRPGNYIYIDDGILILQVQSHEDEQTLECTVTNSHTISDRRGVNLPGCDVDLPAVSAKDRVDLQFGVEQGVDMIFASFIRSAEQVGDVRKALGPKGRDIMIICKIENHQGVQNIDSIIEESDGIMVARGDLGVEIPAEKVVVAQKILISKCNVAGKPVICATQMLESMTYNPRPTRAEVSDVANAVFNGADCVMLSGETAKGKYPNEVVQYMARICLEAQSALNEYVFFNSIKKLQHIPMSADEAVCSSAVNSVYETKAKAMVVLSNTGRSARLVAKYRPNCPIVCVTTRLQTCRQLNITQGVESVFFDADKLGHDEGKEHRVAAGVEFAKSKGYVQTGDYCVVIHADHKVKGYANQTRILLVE
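Purified LmPK (0.1 nM) with 0.5 mM PEP and 0.1 mM ADP in imidazole buffer pH 7.2 with MgCl2/KCl, 1 h at room temperature. ATP formed was read by luciferase luminescence and normalized to no-enzyme and uninhibited controls.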
RE007 growth inh: less growth of the S. pombe RE007 Vpr strain | S. pombe RE007 Vpr strain, BacTiter-Glo ATP luminescence, 24 h | Potency, µM (series often up to 92.2 µM), hits mostly inhibitors | 360,000 compounds, 0.21% hits; active means well fitted falling curve with a large enough effect; inconclusive means small, poorly fitted or top-dose-only effect; inactive means no such curve, though single readings can be large or run the other way; further: nearly all actives have a fitted effect of over 50% in size
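Fission yeast strain RE007, carrying one chromosomally integrated HIV-1 vpr copy, was seeded at OD 0.01 in PMG+AL medium with 23 nL pinned compound. After 24 h at 30 °C and 99% humidity, viability was read by BacTiter-Glo luminescence.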
Shiga toxin inh: inhibitors of Shiga toxin in Vero cells. 290,000 compounds, 9.2% hits. Vero cells, Shiga toxin protein synthesis inhibition reporter. inhibition, % at 38.7 µM. AID 2315; in the data active means inhibition mostly above about 28%, no sharp cut-off; inactive means mostly below about 43%
TbPYK inhibitor: T. brucei pyruvate kinase inhibition | Q57TT1 | TbPYK enzyme, Kinase-Glo Plus ATP luminescence, 45 min | Potency, µM (titrated, usually from 76.8 µM), hits mostly inhibitors | 410,000 compounds, 0.12% hits | AID 624173; further: nearly all actives have a fitted effect of over 50% in size
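Luminescence from Kinase-Glo Plus, added after a 45-minute room-temperature reaction, served as the end-point read-out. The enzyme and substrate were preincubated with compound before ADP (130 uM final) initiated turnover. Concentration-effect curves came from normalized qHTS data.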
Cycloheximide cs: counter-screen for Shiga toxin inhibitors: cycloheximide protein synthesis inhibition; cell reporter, cycloheximide protein synthesis inhibition counterscreen; max response, %; 300,000 compounds, 12% hits; AID 2314; in the data active means max response mostly above about 13%, no sharp cut-off; inactive means mostly below about 14%; further: read at 38.3 µM for the half of the compounds with a filed dose
Giardia FBPA inh: blocks Giardia fructose-bisphosphate aldolase activity; AID 2451; purified Giardia FBPA; 290,000 compounds, 0.71% hits; A8B2U2; Potency, µM (top dose mostly 59.6 µM), most hits filed as inhibitors; further: nearly all actives have a fitted effect of over 55% in size
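Giardia FBPA (40 nM reagent) was preincubated 10 min at RT with compound (up to 57.5 uM final), then substrate plus GAPDH/TPI/NAD/arsenate coupling system with diaphorase/resazurin was added; resorufin fluorescence (525/598 nm) was read after 20 min.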
Hits are given with their value; [ ] = another dose, or the depositor's remark. This excerpt belongs to a sample that is enriched for hits. Unless noted, the call rests on the fitted dose curve; in most records, active means well fitted curve in the direction sought with a large enough effect; inconclusive means small, poorly fitted or top-dose-only effect, or another doubt; inactive means no such curve, though single readings can be large; an effect the other way counts as inactive or inconclusive.

How did CC(=O)Nc1ccc(Nc2cc(C)nc3c(-c4ccc(Cl)cc4)cnn23)cc1 do in these assays?
LmPK inh: inactive; RE007 growth inh: inactive; Shiga toxin inh: 36; TbPYK inhibitor: inactive; Cycloheximide cs: 52; Giardia FBPA inh: inactive

Results for CCOC(=O)c1c(NC(=O)c2cc(=O)c3c(C)cc(C)cc3o2)sc(C(C)=O)c1C ?
TbPYK inhibitor: inactive

What do the screens show for `COc1cccc2cc(CC(=O)c3ccc(C)cc3C)c(=O)oc12`?
LmPK inh: inactive; RE007 growth inh: inactive; Shiga toxin inh: 73; TbPYK inhibitor: inactive; Cycloheximide cs: 55; Giardia FBPA inh: inactive

What do the screens show for `Cc1ccc(N2CSC3=C(C#N)C(c4cccs4)CC(=O)N3C2)cc1` (stereo unspecified)?
LmPK inh: inactive; RE007 growth inh: inactive; Shiga toxin inh: inactive; TbPYK inhibitor: inconclusive; Cycloheximide cs: inactive; Giardia FBPA inh: inconclusive

How did COc1ccc(OCCOC(=O)c2cccc(-n3cnnn3)c2)cc1 do in these assays?
LmPK inh: inactive; RE007 growth inh: inactive; Shiga toxin inh: inactive; TbPYK inhibitor: inactive; Cycloheximide cs: 14; Giardia FBPA inh: inactive

How did CCn1c(=O)c2cc(C(=O)N3CCOCC3)sc2c2ccccc21 do in these assays?
LmPK inh: inactive; RE007 growth inh: inactive; Shiga toxin inh: inactive; TbPYK inhibitor: inactive; Cycloheximide cs: inactive; Giardia FBPA inh: inactive

What do the screens show for `O=C(NCCCN1CCOCC1)c1cn(-c2ccccc2)nc1-c1cccs1`?
LmPK inh: inactive; RE007 growth inh: inactive; Shiga toxin inh: inactive; TbPYK inhibitor: inactive; Cycloheximide cs: inactive; Giardia FBPA inh: inactive

How did Cc1ccc(-n2nc(C)c3c(C(F)(F)F)cc(-c4cccnc4)nc32)cc1C do in these assays?
TbPYK inhibitor: inactive

What do the screens show for `COc1cc(C(=O)Nc2ccc(N(C)C)cc2)cc(OC)c1OC`?
LmPK inh: inactive; RE007 growth inh: inactive; Shiga toxin inh: 58; TbPYK inhibitor: inactive; Cycloheximide cs: 25; Giardia FBPA inh: inactive

Results for c1ccc(N2CCN(c3cnc4ccccc4n3)CC2)cc1 ?
LmPK inh: inactive; RE007 growth inh: inactive; Shiga toxin inh: 146; TbPYK inhibitor: inactive; Cycloheximide cs: 62; Giardia FBPA inh: inactive

How did NNC(=O)c1nc[nH]c1C(=O)Nc1ccccc1 do in these assays?
LmPK inh: inactive; RE007 growth inh: inactive; Shiga toxin inh: 22; TbPYK inhibitor: inactive; Cycloheximide cs: 14; Giardia FBPA inh: inactive

How did Cc1ccc(N(CC(=O)NC2CCCC2)C(=O)c2nsc(Cl)c2Cl)cc1 do in these assays?
LmPK inh: inactive; RE007 growth inh: inactive; Shiga toxin inh: 29; TbPYK inhibitor: inactive; Cycloheximide cs: 30; Giardia FBPA inh: inactive

Results for COc1ccc(CNC(=O)c2ccc3nc(C(C)C)oc3c2)cc1OC ?
TbPYK inhibitor: inactive

Results for CCN(CC)C(=S)SC1CCCCN(C(=O)c2ccccc2)C1=O (stereo unspecified) ?
LmPK inh: inactive; RE007 growth inh: inactive; Shiga toxin inh: 57.2; TbPYK inhibitor: inactive; Cycloheximide cs: 35.8; Giardia FBPA inh: inactive

How did COc1ccc(C(O)c2nc3ccccc3s2)cc1 (stereo unspecified) do in these assays?
LmPK inh: inactive; Shiga toxin inh: inactive; Cycloheximide cs: inactive; Giardia FBPA inh: inactive

What do the screens show for `O=C(CNc1ccccc1)Nc1ccc(F)cc1`?
LmPK inh: inactive; RE007 growth inh: inactive; Shiga toxin inh: 118; TbPYK inhibitor: inactive; Cycloheximide cs: 75; Giardia FBPA inh: inconclusive

Results for CCn1cc(/C=N\NC(=O)c2ccccc2Cl)cn1 ?
LmPK inh: inactive; RE007 growth inh: inactive; Shiga toxin inh: inactive; TbPYK inhibitor: inactive; Cycloheximide cs: inactive; Giardia FBPA inh: inactive

How did C/C(=N\NC(=O)c1ccc2c(c1)OCO2)c1cccnc1 do in these assays?
LmPK inh: inactive; RE007 growth inh: inactive; Shiga toxin inh: 90; TbPYK inhibitor: inactive; Cycloheximide cs: 37; Giardia FBPA inh: inactive

Results for CCOC(=O)c1oc2cc(O)c(CC)cc2c(=O)c1-c1ccc2c(c1)OCCO2 ?
LmPK inh: inactive; RE007 growth inh: inactive; Shiga toxin inh: inactive; TbPYK inhibitor: inactive; Cycloheximide cs: inactive; Giardia FBPA inh: inactive

Results for Cc1ccc[n+](CC(=O)Nc2c(Cl)cc(Cl)cc2Cl)c1 ?
LmPK inh: inactive; RE007 growth inh: inactive; Shiga toxin inh: 75.9; TbPYK inhibitor: inactive; Cycloheximide cs: 25.3; Giardia FBPA inh: inactive

How did COc1ccc(Nc2nnc(SCC(=O)N3CCCC3)s2)cc1 do in these assays?
LmPK inh: inactive; RE007 growth inh: inactive; Shiga toxin inh: inactive; TbPYK inhibitor: inactive; Cycloheximide cs: inactive; Giardia FBPA inh: inactive

How did CCc1ccc2oc(C(=O)Nc3cccnc3)c(C)c2c1 do in these assays?
LmPK inh: inactive; RE007 growth inh: inactive; Shiga toxin inh: 65.6; TbPYK inhibitor: inactive; Cycloheximide cs: 58.4; Giardia FBPA inh: inactive

How did Cc1ccccc1CNC(=O)C1=Cc2ccccc2OC1 do in these assays?
TbPYK inhibitor: inactive

What do the screens show for `O=c1c(-c2cccs2)nc2cnc(N3CCOCC3)nc2n1Cc1cccs1`?
Giardia FBPA inh: inactive

What do the screens show for `CC(=O)n1cc([C@@H]2C=C(C(=O)Nc3ccccc3)O[C@H](OCCCCO)C2)c2ccccc21`?
LmPK inh: inactive; RE007 growth inh: inactive; Shiga toxin inh: 24.3; TbPYK inhibitor: inactive; Cycloheximide cs: inactive; Giardia FBPA inh: inactive

Results for Brc1ccc(/C=N/Nc2ccc3ccccc3n2)cc1 ?
LmPK inh: inactive; RE007 growth inh: inconclusive; Shiga toxin inh: 120; TbPYK inhibitor: inactive; Cycloheximide cs: 55; Giardia FBPA inh: inactive

How did COc1ccc(-c2noc(CN(C(C)C)S(=O)(=O)c3ccc(Br)cc3)n2)cc1 do in these assays?
TbPYK inhibitor: inactive

How did CC(C)=CCC[C@](C)(O[C@@H]1O[C@H](CO)[C@@H](O)[C@H](O)[C@H]1O)[C@H]1CC[C@]2(C)[C@@H]1[C@H](O)C[C@@H]1[C@@]3(C)CC[C@H](O[C@@H]4O[C@H](CO)[C@@H](O)[C@H](O)[C@H]4O[C@@H]4O[C@H](CO)[C@@H](O)[C@H](O)[C@H]4O)C(C)(C)[C@@H]3[C@@H](O)C[C@]12C do in these assays?
Shiga toxin inh: inactive; Cycloheximide cs: inactive; Giardia FBPA inh: inactive

Results for Cc1nc2cc(-c3cccc(F)c3)nn2c(N2CCN(C(=O)c3ccco3)CC2)c1C ?
LmPK inh: inactive; RE007 growth inh: inactive; Shiga toxin inh: 94; TbPYK inhibitor: inactive; Cycloheximide cs: 61; Giardia FBPA inh: inactive

What do the screens show for `NC(=O)CCn1c2ccccc2c2ccccc21`?
LmPK inh: inactive; RE007 growth inh: inactive; Shiga toxin inh: inactive; TbPYK inhibitor: inactive; Cycloheximide cs: inactive; Giardia FBPA inh: inactive

How did COc1ccc(NC(=O)c2ccccc2SC)cc1 do in these assays?
LmPK inh: inconclusive; RE007 growth inh: inactive; Shiga toxin inh: 66.5; TbPYK inhibitor: inactive; Cycloheximide cs: 54.0; Giardia FBPA inh: inactive

How did COc1cccc(OCCNC(=O)c2ccc(C)cc2)c1 do in these assays?
LmPK inh: inactive; RE007 growth inh: inactive; Shiga toxin inh: 40; TbPYK inhibitor: inactive; Cycloheximide cs: 27; Giardia FBPA inh: inactive

Results for COc1ccc(-c2nnc3sc(-c4ccc(Br)o4)nn23)cc1OC ?
LmPK inh: inactive; Shiga toxin inh: inactive; Cycloheximide cs: inactive; Giardia FBPA inh: inactive

What do the screens show for `COc1cccc(CNC(=O)Cc2c(C(=O)O)c(C)cn2C)c1`?
TbPYK inhibitor: inactive

Results for COC(=O)c1cc2oc3ccccc3c2n1Cc1nc(-c2cccc(C)c2)oc1C ?
TbPYK inhibitor: inactive
